This is a sample that favours compounds with a hit; in the whole collection about 10% have one here.
G9a block: inhibitors of human histone lysine methyltransferase G9a; G9a H3K9 monomethylation, AlphaScreen, 2 h; Potency, µM (doses to about 102 µM), inactives show top-dose activity, negative = inhibition, usual class: inhibitors; 8.8% of 350,000 active; further: potency means the concentration at half of the fitted maximal effect; on the % scale 0 is the no-effect control and ±100 the full control effect; nearly all actives have a fitted effect of over 75% in size
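Methyltransferase reactions run at room temperature for 2 h (20 nM enzyme, 500 nM biotin-H3K9 peptide, 20 uM SAM) after a 15 min compound preincubation; product detected by AlphaScreen beads and anti-H3K9me1 antibody.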
BAZ2B block: inhibitors of human BAZ2B bromodomain | 4.4% of 360,000 active | AlphaScreen BAZ2B-H3K14Ac peptide displacement | Q9UIF8 | AID 504333 | Potency, µM (top dose mostly 114 µM), for inactives: at the highest dose activity change, negative = inhibition, hits mostly inhibitors; further: potency means the concentration at half of the fitted maximal effect; on the % scale 0 is the no-effect control and ±100 the full control effect; nearly all actives have a fitted effect of over 60% in size
Target sequence (Q9UIF8 whole entry, looked up): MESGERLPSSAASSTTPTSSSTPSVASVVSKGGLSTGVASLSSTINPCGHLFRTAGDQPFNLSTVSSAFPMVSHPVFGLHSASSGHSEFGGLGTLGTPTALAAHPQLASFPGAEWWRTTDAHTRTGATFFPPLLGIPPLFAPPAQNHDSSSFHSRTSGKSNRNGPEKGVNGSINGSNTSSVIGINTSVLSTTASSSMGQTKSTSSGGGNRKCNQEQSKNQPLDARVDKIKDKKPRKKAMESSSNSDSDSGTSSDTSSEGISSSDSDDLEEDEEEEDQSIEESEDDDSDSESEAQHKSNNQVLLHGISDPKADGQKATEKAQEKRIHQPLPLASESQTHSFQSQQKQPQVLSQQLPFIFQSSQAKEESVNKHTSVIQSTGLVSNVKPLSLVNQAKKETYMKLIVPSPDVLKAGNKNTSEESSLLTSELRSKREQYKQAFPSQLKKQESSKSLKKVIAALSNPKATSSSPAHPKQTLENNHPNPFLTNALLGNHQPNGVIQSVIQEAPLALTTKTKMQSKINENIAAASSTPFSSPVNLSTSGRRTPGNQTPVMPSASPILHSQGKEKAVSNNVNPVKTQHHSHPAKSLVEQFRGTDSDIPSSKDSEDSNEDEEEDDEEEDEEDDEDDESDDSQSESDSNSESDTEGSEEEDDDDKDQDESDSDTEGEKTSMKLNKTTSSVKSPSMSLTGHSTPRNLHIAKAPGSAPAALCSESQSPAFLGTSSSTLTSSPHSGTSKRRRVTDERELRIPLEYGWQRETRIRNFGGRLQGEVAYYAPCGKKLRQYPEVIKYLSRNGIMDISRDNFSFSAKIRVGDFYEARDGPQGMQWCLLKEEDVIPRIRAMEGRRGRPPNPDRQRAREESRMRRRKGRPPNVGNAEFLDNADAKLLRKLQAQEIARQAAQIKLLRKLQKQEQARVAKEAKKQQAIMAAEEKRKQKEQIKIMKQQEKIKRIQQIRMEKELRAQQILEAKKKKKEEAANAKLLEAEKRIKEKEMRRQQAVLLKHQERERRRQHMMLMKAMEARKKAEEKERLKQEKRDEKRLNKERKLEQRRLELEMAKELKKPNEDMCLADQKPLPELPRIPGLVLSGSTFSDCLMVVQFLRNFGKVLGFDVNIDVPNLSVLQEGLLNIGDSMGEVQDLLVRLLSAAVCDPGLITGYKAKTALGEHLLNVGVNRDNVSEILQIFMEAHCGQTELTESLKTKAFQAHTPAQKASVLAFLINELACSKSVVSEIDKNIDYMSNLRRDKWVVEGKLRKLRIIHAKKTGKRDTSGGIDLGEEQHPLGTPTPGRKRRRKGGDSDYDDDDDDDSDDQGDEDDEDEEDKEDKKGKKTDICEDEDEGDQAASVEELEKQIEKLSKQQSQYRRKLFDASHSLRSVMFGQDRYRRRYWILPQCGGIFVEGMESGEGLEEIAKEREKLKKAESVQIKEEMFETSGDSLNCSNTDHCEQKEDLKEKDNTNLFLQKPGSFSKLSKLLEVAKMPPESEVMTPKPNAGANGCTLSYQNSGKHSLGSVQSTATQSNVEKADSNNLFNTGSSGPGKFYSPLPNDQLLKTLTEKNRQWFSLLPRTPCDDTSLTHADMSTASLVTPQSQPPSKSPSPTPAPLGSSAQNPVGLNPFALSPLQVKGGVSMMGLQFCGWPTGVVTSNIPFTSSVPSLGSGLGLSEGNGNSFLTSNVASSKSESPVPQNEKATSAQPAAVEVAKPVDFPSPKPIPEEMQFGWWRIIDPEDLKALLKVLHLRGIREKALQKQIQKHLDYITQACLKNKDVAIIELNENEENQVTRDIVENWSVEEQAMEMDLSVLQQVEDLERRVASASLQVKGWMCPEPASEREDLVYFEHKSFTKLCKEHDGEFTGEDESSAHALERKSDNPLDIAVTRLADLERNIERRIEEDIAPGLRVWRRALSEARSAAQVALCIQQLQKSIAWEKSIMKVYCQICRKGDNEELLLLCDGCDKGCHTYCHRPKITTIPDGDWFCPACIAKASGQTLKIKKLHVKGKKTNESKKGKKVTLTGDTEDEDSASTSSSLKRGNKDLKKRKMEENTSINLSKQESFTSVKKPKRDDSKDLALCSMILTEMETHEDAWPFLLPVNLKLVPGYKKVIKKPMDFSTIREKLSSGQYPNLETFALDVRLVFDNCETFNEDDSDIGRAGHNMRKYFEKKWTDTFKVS
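BAZ2B (50 nM) with biotin-H3(5-23)K14Ac peptide (50 nM) in PBS pH 7.4, 0.01% Tween-20, preformed 30 min, then compound 30 min at room temperature; top concentration 110uM. AlphaScreen streptavidin donor/nickel chelate acceptor beads (10 ug/mL final), 20 min dark, signal read.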
CtBP-E1A inh: CtBP/E1A binding inhibition. AID 651724. activity change, % (test concentration not listed). 0.49% of 340,000 active. AlphaScreen GST-E1A/His-CtBP binding, 1536-well; active compounds read low; in the data active means activity change below about -65%; inconclusive means mostly about -30% to -63%; further: on the % scale 0 is the no-effect control and ±100 the full control effect
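Homogeneous bead-based format: GST-tagged E1A captured on glutathione donor beads, His-tagged CtBP on nickel acceptor beads; compounds precede bead addition by 2 h at 37 °C.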
Six1-Eya2 inh: blocks human Six1 binding to Eya2; AlphaScreen GST-Six1/His-Eya2 binding, biochemical; active compounds read low; activity change, % (concentration not given with the values); 0.56% of 360,000 active; in the data active means activity change below about -65%; inconclusive means mostly about -30% to -63%; further: on the % scale 0 is the no-effect control and ±100 the full control effect
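Homogeneous AlphaScreen proximity assay pairing GST-Six1 with His-tagged Eya2 (added as 5X mix: 250 nM and 500 nM) in 50 mM Tris pH 8.0, 300 mM NaCl, 1 mM TCEP. Glutathione donor and nickel acceptor beads; 1 h, 37 °C, dark.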
JMJD2A Tudor: JMJD2A Tudor domain (human) inhibition. O75164. AlphaScreen JMJD2A-Tudor / H3K4me3 peptide binding. Potency, µM (highest dose often 114 µM), for the others: at the top dose activity change, negative = inhibition, actives largely listed as inhibitors. 4.4% of 390,000 active; further: potency means the concentration at half of the fitted maximal effect; on the % scale 0 is the no-effect control and ±100 the full control effect; nearly all actives have a fitted effect of over 50% in size
HP1b binding inh: inhibitors of HP1-beta chromodomain binding to methylated histone tails; P83916; AlphaScreen HP1-beta / biotin-H3K9me3 peptide binding; Potency, µM (highest dose often 114 µM), for inactives: at the top dose activity change, negative = inhibition, most hits filed as inhibitors; 0.56% of 390,000 active; AID 540317; further: potency means the concentration at half of the fitted maximal effect; nearly all actives have a fitted effect of over 70% in size
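HP1-beta protein (50 nM final) preincubated 30 min at room temperature with biotinylated H3(1-18)K9me3 peptide (50 nM) in PBS pH 7.4, 0.01% Tween-20, then compound added for 30 min. AlphaScreen streptavidin donor/nickel chelate acceptor beads (10 ug/mL final), 30 min dark, luminescence read.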
Active calls of the source: *; ? = inconclusive; . = no result shown; [ ] = remark or other dose. Unless noted, the call rests on the fitted dose curve; in most records, active means well fitted inhibition curve with a large enough effect; inconclusive means small, poorly fitted or top-dose-only effect; inactive means no such curve, though single readings can be large or run the other way.

SMILES	G9a block	BAZ2B block	CtBP-E1A inh	Six1-Eya2 inh	JMJD2A Tudor	HP1b binding inh
CSCCC(NS(=O)(=O)c1ccc(C)cc1)C(=O)NC1CCCCCC1 (stereo unspecified)	8%	-16%	6	-4	-10%	19%
CC(OC(=O)CCC1CCCCC1)C(=O)Nc1ccc(S(N)(=O)=O)cc1 (stereo unspecified)	56µM*	7%	-2	-1	-16%	12%
O=C(NC(=S)Nc1ncccn1)c1ccc(F)cc1	8.9µM*	?	4	5	-22%	-19%
COc1ccc(N=NC2C(=O)N(c3ccccc3)N=C2C)cc1 (stereo unspecified)	?	1.6µM*	?	-73*	7.9µM*	7.1µM*
Cc1ccc(CNC(=O)c2ccccc2SCC(=O)NCC2CCCCC2)cc1	45µM*	7%	-3	-7	-11%	39%
O=C1C(=O)N(Cc2ccncc2)C(c2cccc(O)c2)/C1=C(\O)c1ccc2c(c1)OCCO2 (stereo unspecified)	45µM*	?	-7	2	-22%	13%
CC1=Nn2c(nnc2-c2cc(-c3ccccc3)n[nH]2)SC1	14µM*	11%	5	3	0%	43%
CCN(CC)C(=O)CSc1nc2c(sc(=S)n2CC)c(=O)n1-c1ccccc1	?	0%	5	-2	-12%	25%
CCOc1cc(-c2ccc(OC(=O)c3ccc(Cl)cc3)c(OC)c2)cc(=O)c2c(C)oc(C)c12	?	?	.	.	?	-8%
Cc1cc(C(N)=O)c2ccccc2n1	-6%[59 µM]	.	10	5	-12%	23%
O=C(Nc1cccnc1)c1ccc(N2CCOCC2)c([N+](=O)[O-])c1	12%[59 µM]	-33%	-5	-7	-20%	34%
Cn1c2cc(S(C)=O)sc2c2cnn(Cc3cccc(N)c3)c(=O)c21 (stereo unspecified)	.	.	.	.	-23%	.
Cc1ccc2oc(-c3cc(NC(=O)CC(C)C)ccc3Cl)nc2c1	-3%[59 µM]	8%	.	.	-3%	24%
O=C(c1ccc2c(c1)N(Cc1ccc(Cl)cc1)C(=O)c1ccccc1S2(=O)=O)N1CCOCC1	-4%[59 µM]	-10%	.	.	-27%	8%
CN(/N=C/c1ccc2c(c1)OCO2)c1ccccc1	10µM*	28µM*	-21	?	?	-31%
CCOc1cc(C2NC(=O)NC(C)=C2C(=O)OCc2ccccc2)ccc1O (stereo unspecified)	?	-26%	6	-69*	-13%	19%
O=C(NC(=S)Nc1ccc(F)c(Cl)c1)C1CC1	56µM*	-14%	0	1	-4%	43%
COc1cc(NS(=O)(=O)c2ccc3c(c2)CC(=O)N3)cc(OC)c1OC	0.35µM*	.	.	.	-23%	14%
COc1ccc(C(=O)Nc2nnc(C3=COCCO3)o2)cc1OC	43%	16µM*	2	-18	50µM*	53%
COc1ccc(N=Cc2[nH]c3ccccc3c2O)cc1	6.3µM*	-23%	0	6	-35%	-8%
CCCCc1cc2c(c(NC(=O)CC)n1)c(=O)oc1ccccc12	5%[59 µM]	-4%	-19	16	9%	37%
CCC1OC(=O)C(C)[C@@H](O[C@H]2C[C@@](C)(OC)C(O)C(C)O2)C(C)[C@@H](O[C@@H]2OC(C)CC(N(C)C)C2O)[C@@](C)(O)CC(C)CN(C)C(C)C(O)[C@]1(C)O (stereo partly specified)	9%[2.33 µM]	.	.	.	.	.
Cc1ccn2c(Nc3c(C)cccc3C)c(-c3ccsc3)nc2c1	10µM*	-36%	.	.	?	-20%
COCCn1nnnc1C(c1ccc2ncccc2c1)N1CCN(c2ccccc2F)CC1 (stereo unspecified)	8.9µM*	50µM*	8	0	-25%	31%
CCOc1ccc(C2C(C(=O)Nc3ccc(OC)cc3)=C(C)Nc3nc(SCc4ccc(Cl)cc4)nn32)cc1 (stereo unspecified)	10%[59 µM]	32%	.	.	4%	47%
SMILES	G9a block	BAZ2B block	CtBP-E1A inh	Six1-Eya2 inh	JMJD2A Tudor	HP1b binding inh
Cn1cccc1CC(=O)N/N=C/C=C/c1ccco1	13µM*	56µM*	0	?	?	?
CCCN1C(=O)/C(=C\C=C2/C=CN(CC)c3ccccc32)SC1=S	7.9µM*	?	-1	-28	?	?
Cc1cc(NC(=O)CN2CCCC(C)C2)no1 (stereo unspecified)	.	1%	-15	-5	2.8µM*	50µM*
COCCCN1C(=O)C(=O)/C(=C(/O)c2ccc(OC(C)C)cc2)C1c1ccc(O)c(OC)c1 (stereo unspecified)	56µM*	7%	2	8	50µM*	-7%
O=[N+]([O-])c1ccc(O)c(C=Nc2ccc3c(c2)OCO3)c1	.	-11%	0	-5	-9%	17%
CCOC(=O)c1c(CSC(=N)N)n(-c2ccc(Br)cc2)c2cc(Br)c(OC(C)=O)cc12	71µM*	?	28	-14	-36%	6%
CCN(CC)S(=O)(=O)c1cccc(NC(=O)CSc2nnc(N)s2)c1	18µM*	-17%	-5	0	-19%	22%
CCN(C(=O)Cn1cc(C(=O)c2ccc(F)cc2)c(=O)c2ccc(C)nc21)c1cccc(C)c1	-22%[59 µM]	3%[57.1 µM]	.	.	-19%	5%
COc1ccc(S(=O)(=O)N2CCC(c3nnc(-c4ccccc4C)o3)CC2)c(OC)c1	8.9µM*	-19%	.	.	-13%	33%
CC(=O)Nc1sc(N/N=C/c2ccc(N(C)C)cc2)nc1-c1ccc(C)cc1	8.9µM*	28µM*	.	-4	45µM*	?
COc1ccc(-c2[nH]ncc2CN(C)C(C)c2ccncn2)c(F)c1 (stereo unspecified)	.	3%	1	1	-18%	21%
CCCn1c(CCC(=O)Nc2ccc(C)c(Cl)c2)nc2cccnc21	-5%[59 µM]	-7%	.	.	-20%	16%
Fc1ccccc1C1c2cccn2CCN1C(=S)Nc1cccc(Br)c1 (stereo unspecified)	?	?	7	5	-1%	20%
CCOc1ccccc1NC(=O)C(C)Sc1nc(-c2ccccc2)c(C#N)c(=O)[nH]1 (stereo unspecified)	-23%[59 µM]	-24%	.	.	-27%	12%
Cc1nc(NC(=O)COC(=O)/C=C/c2ccco2)c(Cl)cc1Cl	7%[12.7 µM]	-31%	3	-3	-22%	22%
CCN(Cc1ccncc1)Cc1cn[nH]c1-c1ccc(OC)cc1F	50µM*	-15%	3	-4	-5%	16%
CC1C(O)=C(c2ccccc2)P(=O)(Cc2ccccc2)C1C (stereo unspecified)	.	.	4	11	.	.
Cc1cccc(S(=O)(=O)NC(=O)C2(C)CCN2C(=O)c2ccccc2CCc2ccccc2)c1 (stereo unspecified)	.	.	4	0	.	.
CCOc1ccc(Cc2n[nH]c(=S)n2Cc2ccccc2)cc1	1.1µM*	-38%	.	-7	45µM*	-10%
